# Test results taken from PubChem BioAssay AID1159580 (chemical genetic matrix, 2015).
# Screen size: about 5,500 compounds; about 2,000 (36%) were called active. Roughly 18% stayed inconclusive and do not appear here. The list shows a part of the results. Values without a mark were called inactive. Rule as the data show it: active = normalized growth mostly below about 0.91 (no sharp cut-off); inconclusive = no clear call, values can overlap the other calls; inactive = mostly above about 0.92.
# Assay: chemical genetic growth profiling, strain panel (AID 1159580);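 also: tested at 20 µM; growth read once vehicle control cultures reached saturation at 30 °C; 1 = growth at the plate median or of vehicle wells; lower values mean less growth of the strain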
# Conditions: growth OD
smiles,measurement,setting,value
Nc1ncnc2nc[nH]c12,normalized growth,"S. cerevisiae deletion strains, locus YJR066W, strain TOR1, hits give low values",0.966
same,normalized growth,"S. cerevisiae deletion strains, locus YKL009W, strain mrt4, hits give low values",0.942
same,normalized growth,"S. cerevisiae deletion strains, locus YKL068W, hits give low values",1.03
same,normalized growth,"S. cerevisiae deletion strains, locus YKL085W, strain MDH1 (second series), hits give low values",1.01
same,normalized growth,"S. cerevisiae deletion strains, locus YKL085W, strain MDH1, hits give low values",1.01
same,normalized growth,"S. cerevisiae deletion strains, locus YKL160W, strain elf1, hits give low values",0.995
same,normalized growth,"S. cerevisiae deletion strains, locus YKR001C, strain vps1, hits give low values",0.319 (active)
same,normalized growth,"S. cerevisiae deletion strains, locus YKR026C, strain gcn3, hits give low values",0.996
same,normalized growth,"S. cerevisiae deletion strains, locus YKR091W, strain srl3, hits give low values",0.99
same,normalized growth,"S. cerevisiae deletion strains, locus YLL001W, strain dnm1, hits give low values",0.965
same,normalized growth,"S. cerevisiae deletion strains, locus YLL026W, hits give low values",0.994
same,normalized growth,"S. cerevisiae deletion strains, locus YLL041C, strain sdh2, hits give low values",0.991
same,normalized growth,"S. cerevisiae deletion strains, locus YLR027C, strain aat2, hits give low values",0.997
same,normalized growth,"S. cerevisiae deletion strains, locus YLR039C, strain RIC1, hits give low values",0.443 (active)
same,normalized growth,"S. cerevisiae deletion strains, locus YLR058C, strain SHM2, hits give low values",0.908
same,normalized growth,"S. cerevisiae deletion strains, locus YLR102C, strain apc9, hits give low values",0.997
same,normalized growth,"S. cerevisiae deletion strains, locus YLR113W, strain HOG1, hits give low values",1.04
same,normalized growth,"S. cerevisiae deletion strains, locus YLR221C, strain rsa3, hits give low values",0.964
same,normalized growth,"S. cerevisiae deletion strains, locus YLR258W, strain gsy2, hits give low values",0.985
same,normalized growth,"S. cerevisiae deletion strains, locus YLR262C, strain YPT6 (second series), hits give low values",1.01
same,normalized growth,"S. cerevisiae deletion strains, locus YLR262C, strain YPT6, hits give low values",0.514 (active)
same,normalized growth,"S. cerevisiae deletion strains, locus YLR268W, strain sec22, hits give low values",0.795 (active)
same,normalized growth,"S. cerevisiae deletion strains, locus YLR320W, strain mms22, hits give low values",0.973
same,normalized growth,"S. cerevisiae deletion strains, locus YLR330W, strain CHS5, hits give low values",0.842 (active)
same,normalized growth,"S. cerevisiae deletion strains, locus YLR342W, strain FKS1 (second series), hits give low values",0.864
same,normalized growth,"S. cerevisiae deletion strains, locus YLR342W, strain FKS1, hits give low values",0.983
same,normalized growth,"S. cerevisiae deletion strains, locus YLR357W, strain rsc2, hits give low values",0.972
same,normalized growth,"S. cerevisiae deletion strains, locus YLR370C, strain arc18, hits give low values",0.983
same,normalized growth,"S. cerevisiae deletion strains, locus YLR371W, strain rom2, hits give low values",0.985
same,normalized growth,"S. cerevisiae deletion strains, locus YLR384C, strain iki3, hits give low values",0.987
same,normalized growth,"S. cerevisiae deletion strains, locus YLR418C, strain cdc73, hits give low values",0.612 (active)
same,normalized growth,"S. cerevisiae deletion strains, locus YML016C, strain PPZ1, hits give low values",1.04
same,normalized growth,"S. cerevisiae deletion strains, locus YML032C, strain rad52, hits give low values",0.972
same,normalized growth,"S. cerevisiae deletion strains, locus YML120C, strain ndi1, hits give low values",0.97
same,normalized growth,"S. cerevisiae deletion strains, locus YML124C, strain tub3, hits give low values",1
same,normalized growth,"S. cerevisiae deletion strains, locus YMR058W, strain fet3, hits give low values",0.994
same,normalized growth,"S. cerevisiae deletion strains, locus YMR078C, strain ctf18, hits give low values",0.988
same,normalized growth,"S. cerevisiae deletion strains, locus YMR125W, strain sto1, hits give low values",0.978
same,normalized growth,"S. cerevisiae deletion strains, locus YMR129W, hits give low values",0.979
same,normalized growth,"S. cerevisiae deletion strains, locus YMR205C, strain PFK2, hits give low values",0.968
same,normalized growth,"S. cerevisiae deletion strains, locus YMR223W, strain ubp8, hits give low values",0.846 (active)
same,normalized growth,"S. cerevisiae deletion strains, locus YMR231W, strain pep5, hits give low values",0.991
same,normalized growth,"S. cerevisiae deletion strains, locus YMR263W, strain SAP30, hits give low values",0.932
same,normalized growth,"S. cerevisiae deletion strains, locus YMR307W, strain GAS1, hits give low values",1.18
same,normalized growth,"S. cerevisiae deletion strains, locus YNL067W, strain RPL9B, hits give low values",0.945
same,normalized growth,"S. cerevisiae deletion strains, locus YNL071W, strain lat1, hits give low values",0.988
same,normalized growth,"S. cerevisiae deletion strains, locus YNL128W, strain TEP1, hits give low values",0.955
same,normalized growth,"S. cerevisiae deletion strains, locus YNL183C, strain NPR1, hits give low values",0.97
same,normalized growth,"S. cerevisiae deletion strains, locus YNL209W, strain ssb2, hits give low values",0.984
same,normalized growth,"S. cerevisiae deletion strains, locus YNL233W, strain BNI4, hits give low values",0.695 (active)
same,normalized growth,"S. cerevisiae deletion strains, locus YNL248C, strain rpa49, hits give low values",0.982
same,normalized growth,"S. cerevisiae deletion strains, locus YNL250W, strain rad50, hits give low values",1.01
same,normalized growth,"S. cerevisiae deletion strains, locus YNL271C, strain bni1, hits give low values",0.956
same,normalized growth,"S. cerevisiae deletion strains, locus YNL298W, strain CLA4, hits give low values",0.956
same,normalized growth,"S. cerevisiae deletion strains, locus YNL307C, strain MCK1, hits give low values",0.591 (active)
same,normalized growth,"S. cerevisiae deletion strains, locus YNL322C, strain KRE1 (second series), hits give low values",0.982
same,normalized growth,"S. cerevisiae deletion strains, locus YNL322C, strain KRE1, hits give low values",0.97
same,normalized growth,"S. cerevisiae deletion strains, locus YNR049C, strain mso1, hits give low values",0.982
same,normalized growth,"S. cerevisiae deletion strains, locus YNR052C, strain pop2, hits give low values",0.954
same,normalized growth,"S. cerevisiae deletion strains, locus YOL006C, strain TOP1, hits give low values",0.783
same,normalized growth,"S. cerevisiae deletion strains, locus YOL012C, strain htz1",0.719
same,normalized growth,"S. cerevisiae deletion strains, locus YOL147C, strain pex11, hits give low values",0.834 (active)
same,normalized growth,"S. cerevisiae deletion strains, locus YOR001W, strain rrp6, hits give low values",1
same,normalized growth,"S. cerevisiae deletion strains, locus YOR061W, strain CKA2, hits give low values",0.995
same,normalized growth,"S. cerevisiae deletion strains, locus YOR069W, strain VPS5, hits give low values",0.971
same,normalized growth,"S. cerevisiae deletion strains, locus YOR070C, strain gyp1, hits give low values",0.981
same,normalized growth,"S. cerevisiae deletion strains, locus YOR080W, strain dia2, hits give low values",0.997
same,normalized growth,"S. cerevisiae deletion strains, locus YOR083W, strain WHI5, hits give low values",0.981
same,normalized growth,"S. cerevisiae deletion strains, locus YOR106W, strain vam3, hits give low values",0.953
same,normalized growth,"S. cerevisiae deletion strains, locus YOR136W, strain idh2, hits give low values",0.968
same,normalized growth,"S. cerevisiae deletion strains, locus YOR144C, strain elg1, hits give low values",0.885 (active)
same,normalized growth,"S. cerevisiae deletion strains, locus YOR184W, strain ser1, hits give low values",0.708 (active)
same,normalized growth,"S. cerevisiae deletion strains, locus YOR231W, strain MKK1, hits give low values",1.01
same,normalized growth,"S. cerevisiae deletion strains, locus YOR265W, strain rbl2, hits give low values",0.987
same,normalized growth,"S. cerevisiae deletion strains, locus YOR270C, strain vph1, hits give low values",0.972
same,normalized growth,"S. cerevisiae deletion strains, locus YOR290C, strain snf2, hits give low values",0.971
same,normalized growth,"S. cerevisiae deletion strains, locus YOR316C, strain cot1, hits give low values",0.995
same,normalized growth,"S. cerevisiae deletion strains, locus YPL051W, strain arl3, hits give low values",0.99
same,normalized growth,"S. cerevisiae deletion strains, locus YPL055C, strain LGE1, hits give low values",0.796
same,normalized growth,"S. cerevisiae deletion strains, locus YPL078C, strain atp4, hits give low values",0.983
same,normalized growth,"S. cerevisiae deletion strains, locus YPL106C, strain sse1, hits give low values",0.973
same,normalized growth,"S. cerevisiae deletion strains, locus YPL240C, strain hsp82, hits give low values",0.993
same,normalized growth,"S. cerevisiae deletion strains, locus YPL241C, strain CIN2, hits give low values",1.01
same,normalized growth,"S. cerevisiae deletion strains, locus YPL256C, strain CLN2, hits give low values",1.06
same,normalized growth,"S. cerevisiae deletion strains, locus YPR119W, strain clb2, hits give low values",0.987
same,normalized growth,"S. cerevisiae deletion strains, locus YPR141C, strain kar3, hits give low values",1.02
same,normalized growth,"S. cerevisiae deletion strains, locus YPR163C, strain tif3, hits give low values",0.889 (active)
same,normalized growth,"S. cerevisiae deletion strains, locus YPR167C, strain met16, hits give low values",0.976
same,normalized growth,"S. cerevisiae deletion strains, strain wtn01, hits give low values",0.841 (active)
same,normalized growth,"S. cerevisiae strains, strain wild type, hits give low values",0.879 (active)
